Measurements taken from PubChem BioAssay AID1566 (Sanford-Burnham Center for Chemical Genomics, 2009).
Out of some 290,000 compounds screened, about 1,800 (0.62%) were called active. Cut-off read from the data, not from the text of the source: active = inhibition above about 50%; inactive = the rest. This excerpt belongs to a sample that is enriched for actives.

Test: inhibition of NOD2-driven NF-kB reporter – cell-based, luminescence, uHTS, HEK293 (AID 1566)
Conditions: HEK293 NOD2/NF-kB luciferase reporter, at 4 µM, stronger effect = higher value

inhibition, active:
O=C(CSc1nncc(=O)[nH]1)Nc1cccc([N+](=O)[O-])c1 67.8%
Cc1ccc(NC(=O)c2cc3ccccc3oc2=O)cc1S(=O)(=O)N(C)C 85.6%
O=C(Nc1c(-c2ccc(F)cc2)nc2ccccn12)c1ccc(F)cc1 79.7%
COc1ccccc1OCc1nnc(SCC(=O)c2cc(Cl)ccc2OC)o1 57.5%
COc1ccc(NS(=O)(=O)c2ccc3c(c2)OCCO3)cc1OC 52.2%
Oc1ccc(N=Nc2ccc3c(c2)OCO3)c2ccccc12 81.2%
Cc1ccc(C2(c3ccc(C)cc3)CC2C(=O)Nc2ccc([N+](=O)[O-])cc2O)cc1 (centres undefined) 52.6%
CC(C)(C)c1ccc(C(=O)NC(=S)Nc2nc3c(s2)CCCC3)cc1 60.3%

inhibition, inactive:
Cc1nc2ccccc2c(=O)n1N -3.2%
Nc1c(-c2n[nH]c(=S)n2-c2ccc(Cl)cc2Cl)cnn1-c1ccccc1 -0.1%
CCCc1nnc(NC(=O)CCC(=O)N2CCN(Cc3ccc(F)cc3)CC2)s1 -3.9%
Cc1ccc(NC(=O)Nc2ccc3c(c2)CCC3)cc1C -15.3%
O=C(CNC(=O)C1CCCCC1)NCc1ccco1 -3%
O=C(CCn1cccc1)NCc1ccc(Cl)cc1 5.1%
Cc1ncc(CO)c(/C=N/NC(=O)c2ccc(O)cc2)c1O -8.9%
O=C(N/C(=C\c1cccnc1)C(=O)N1CCCCC1)c1cccc(Br)c1 0.3%
CCN1CCN(c2ccc(NC(=O)COc3ccc([N+](=O)[O-])cc3)cc2)CC1 -32.4%
COc1ccc(-c2nn(C)c(=O)c3ccccc23)cc1NC(=O)COc1ccccc1 31.2%
Cc1onc(-c2ccccc2)c1NC(=O)N(CCC(=O)O)Cc1ccccc1 15.3%
CCCNC(=O)Cn1cnc2sc(C(=O)N3CCN(CCC)CC3)c(C)c2c1=O 24.6%
COc1ccccc1CNC(=O)N1CCN(c2ccccc2Cl)CC1 4%
N/C(=N\OC(=O)c1cccc(Cl)c1)c1ccccn1 -99.8%
O=C(Nc1ccc(Cl)cc1)c1ccncc1 -5%
COc1cccc(/C=N/Nc2ncnc(N)c2[N+](=O)[O-])c1OC -39.2%
COc1ccc(CCC(=O)NNC(=O)c2cc(Cl)ccc2OC)cc1 -4.6%
Cc1c(Br)c([N+](=O)[O-])nn1CC(=O)Nc1ccc2nc3n(c(=O)c2c1)CCCC3 17.3%
COc1ccc(F)cc1CN1CCN(c2ncnc3scc(-c4ccccc4)c23)CC1 19.8%
COc1ccccc1N1CCN(C(=O)CCNS(=O)(=O)c2cc(Br)cnc2N)CC1 21%
Cc1oc(-c2ccccc2Cl)nc1CN1CCCC1c1ccc(F)cc1 (centres undefined) 0.4%
Cc1nc(SCC(=O)Nc2ccnc3ccccc23)n[nH]1 17.9%
Cc1cc(=O)[nH]c2ccc(S(=O)(=O)Nc3ccccc3)cc12 4.4%
N#CC1=C(SCc2ccccc2)NC(=O)CC1c1cccc(O)c1 (centres undefined) 12.9%
O=C(CCc1nc(-c2ccccc2F)no1)NCCN1CCOCC1 9.2%
Cc1ccc(CC(=O)Nc2ccc(C(=O)N3CCCCC3)cc2)cc1 0.3%
Cc1csc(NC(=O)CSc2nnc(NC(=O)COc3ccc(Cl)cc3)s2)n1 -17.3%
CC(C)Cn1c(=O)c(C(=O)Nc2ccccc2S(N)(=O)=O)c(O)c2ccccc21 22.9%
COc1ccc(CCN=C(N)Nc2nc(C)cc(C)n2)cc1 8.4%
Cc1cc(=O)oc2c(C)c(OC(C)C(=O)Nc3ccc(N4CCC(C)CC4)cc3)ccc12 (centres undefined) 3.4%
Cc1ccc(S(=O)(=O)N2CCCCC2)cc1NC(=O)CSc1ncnc2ccccc12 -36.1%
CCOC(=O)N1CCN(C(=O)c2ccc3c(c2)NC(=O)/C(=C/c2ccccc2)S3)CC1 9.6%
COc1ccc(Cn2c(=O)[nH]c3cc(C(=O)N4CCN(c5ccccn5)CC4)ccc3c2=O)cc1 3%
CNC(=S)N/N=C/c1c(C)c(C(=O)c2ccc(F)cc2)n2ccccc12 25.2%
O=C(CCS(=O)(=O)c1ccccc1)N1CCN(c2cccc(C(F)(F)F)c2)CC1 11.5%
O=C(NC1CCCCCCC1)c1cc(F)c(F)cc1Cl -57.3%
CC1CCN(C(=O)Cn2c(=O)oc3ccccc32)CC1 -2.3%
O=C(NCCSCc1ccc(Cl)cc1)c1cccs1 6.3%
CC(CC(=O)Nc1nncs1)c1ccccc1 (centres undefined) 20.2%
CCCn1ncc(CN2CCC(Oc3ccc(C(=O)N4CCCC4)cc3)CC2)c1C -37.8%
CCOC(=O)c1ccc(NC(=S)N2CCCC(C(=O)OCC)C2)cc1 (centres undefined) -6%
COC(=O)C(Cc1ccc(O)cc1)NC(=O)C(C)NC(=O)c1ccc(C(C)(C)C)cc1 (centres undefined) -9.1%
CCN1CCN(Cc2ccc(NC(=O)c3ccc(C)c(NC(=O)c4cccc5[nH]ccc45)c3)cc2C(F)(F)F)CC1 -20.7%
CCCCCCc1cc2cc(C(=O)Nc3ccccc3)c(=O)oc2cc1O -36.8%
Cc1cccc(Oc2ccc(N)cc2)c1 -4%
CCOC(=O)N1CCN(C(=O)c2ccccc2NC(=O)c2ccc(C(C)(C)C)cc2)CC1 4.9%
CCN(CCCNC(=O)C1CCN(S(=O)(=O)N2CCC3(CC2)OCCO3)CC1)c1ccccc1 5.4%
Cc1ccc(Oc2nc3ccccn3c(=O)c2/C=C(\C#N)C(=O)NC2CCS(=O)(=O)C2)c(C)c1 (centres undefined) 0.4%
Cc1cc(C(=O)N2CCN(Cc3ccccc3)CC2)ccc1[N+](=O)[O-] 6.4%
CCC(C(=O)NC1CCCC1)N(C(=O)Cn1nnc(-c2ccc(C)o2)n1)c1cccc(O)c1 (centres undefined) 8.2%
COc1ccc(Nc2cc(Nc3ccc(OC)cc3)ncn2)cc1 -19.7%
